# Measurements published in PubChem BioAssay (NCI).
# “And” between values parts separate entries of the source, which are not always exact repeats. Identical values can stand only once. About 79,000 compounds went through this panel and 15% of them were active in at least one assay; those are over-represented in the sample as a whole. Some structures have more than one record in an assay (separate samples or runs), and their calls can disagree. The source made the active and inactive calls. Cut-off read from the data, not from the text of the source: active = growth inhibition above about 70%; inactive = the rest.
# What was measured:
# [1] = NCI Yeast Anticancer Drug Screen. Data for the rad50 strain (AID 155);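 note: 0% = growth of vehicle-only cultures of the same strain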; conditions: S. cerevisiae rad50 strain growth inhibition, stronger effect = higher value
# Procedure, shortened: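 DNA repair mutant yeast, compound exposure, growth read-out; inhibition is taken relative to vehicle.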
# [2] = NCI Yeast Anticancer Drug Screen. Data for the mec2-1 strain (AID 157); conditions: S. cerevisiae mec2-1 strain, stronger effect = higher value
# Procedure, shortened: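 mec2-1 yeast strain, carrying an alteration in DNA damage repair or cell cycle control, was exposed to compounds; growth inhibition was measured relative to vehicle-treated controls.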
# [3] = NCI Yeast Anticancer Drug Screen. Data for the sgs1 mgt1 strain (AID 161);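 note: 0% = growth of cultures given vehicle only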; conditions: S. cerevisiae sgs1 mgt1 strain, stronger effect = higher value
# Procedure, shortened: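 Yeast cells carrying a defined DNA-repair defect were exposed to test compounds. Growth inhibition was measured relative to vehicle-treated controls.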
# [4] = NCI Yeast Anticancer Drug Screen. Data for the cln2 rad14 strain (AID 165);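 note: 0% = growth equal to vehicle treated cultures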; conditions: S. cerevisiae cln2 rad14 strain, stronger effect = higher value
# Procedure, shortened: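 Yeast carrying cln2 and rad14 alterations (cell cycle control and DNA damage repair) were exposed to compounds. Growth inhibition was measured against vehicle-treated controls.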
# [5] = NCI Yeast Anticancer Drug Screen. Data for the bub3 strain (AID 167); conditions: S. cerevisiae bub3 mutant strain, stronger effect = higher value
# Procedure, shortened: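 In this screen, a yeast mutant lacking normal mitotic checkpoint function is challenged with compound. Relative growth versus vehicle gives the inhibition value.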
# [6] = NCI Yeast Anticancer Drug Screen. Data for the mlh1 rad18 strain (AID 175); conditions: S. cerevisiae mlh1 rad18 strain growth inhibition, stronger effect = higher value
# Procedure, shortened: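 Growth inhibition of the yeast strain was measured after compound exposure and expressed relative to vehicle-treated controls. The strain carries defined defects in DNA damage repair.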
# [7] = at 5.0 µM (retest, dose inferred, filed as 0.5)
# [8] = at 50.0 µM (retest, dose inferred, filed as 5.0)
Compound,"growth inhibition [1, 7]","growth inhibition [1, 8]",growth inhibition ([1]; at 50.0 µM),"growth inhibition [2, 7]","growth inhibition [2, 8]",growth inhibition ([2]; at 50.0 µM),"growth inhibition [3, 7]","growth inhibition [3, 8]",growth inhibition ([3]; at 50.0 µM),"growth inhibition [4, 7]","growth inhibition [4, 8]",growth inhibition ([4]; at 50.0 µM),"growth inhibition [5, 7]","growth inhibition [5, 8]",growth inhibition ([5]; at 50.0 µM),"growth inhibition [6, 7]","growth inhibition [6, 8]",growth inhibition ([6]; at 50.0 µM)
O=C1N(c2ccccc2)C(=O)N1c1ccccc1,-8% (inactive),-6% (inactive),1.05% (inactive) and 0.3% (inactive),-19% (inactive),-1% (inactive),25.6% (inactive) and -2.2% (inactive),-11% (inactive),3% (inactive),43.2% (inactive) and -12.2% (inactive),20% (inactive),17% (inactive),0.1% (inactive) and -20.9% (inactive),14% (inactive),17% (inactive),22.1% (inactive) and -12.4% (inactive),-16% (inactive),-11% (inactive),28.6% (inactive) and 2.3% (inactive)
CC12CCCCC1C/C(=N/NC(N)=O)CC2 (configuration not stated),-135% (inactive),-78% (inactive),8.9% (inactive) and 3.8% (inactive),-52% (inactive),-45% (inactive),13.1% (inactive) and 1.25% (inactive),-64% (inactive),-54% (inactive),-5.85% (inactive) and -9.35% (inactive),-58% (inactive),-42% (inactive),41.9% (inactive) and -25.8% (inactive),-62% (inactive),-49% (inactive),-4.1% (inactive) and -11.3% (inactive),-123% (inactive),-99% (inactive),14.5% (inactive) and 10.7% (inactive)
Oc1ccc2ccccc2c1Cc1c(O)ccc2ccccc12,-1% (inactive),86% (active),33% (inactive) and 99.2% (active),11% (inactive),96% (active),29.8% (inactive) and 22.7% (inactive),7% (inactive),53% (inactive),44.1% (inactive) and 99.5% (active),-25% (inactive),95% (active),21.6% (inactive) and 97.8% (active),-6% (inactive),95% (active),16.2% (inactive) and 48.6% (inactive),-8% (inactive),89% (active),16.4% (inactive) and 99.3% (active)
Nc1c(C(=O)O)ccc(C(=O)O)c1C(=O)O,-131% (inactive),-173% (inactive),-5.95% (inactive) and 2.45% (inactive),-50% (inactive),-53% (inactive),14.1% (inactive) and -1% (inactive),-54% (inactive),-67% (inactive),25% (inactive) and 3.8% (inactive),-56% (inactive),-60% (inactive),3.75% (inactive) and -23.4% (inactive),-65% (inactive),-79% (inactive),-2.6% (inactive) and -5.8% (inactive),-113% (inactive),-123% (inactive),33.5% (inactive) and -12.9% (inactive)
O=C1/C(=C\c2ccc([N+](=O)[O-])cc2)Sc2scc(-c3ccc(O)c(O)c3)[n+]21,6% (inactive),93% (active),83.2% (active),-10% (inactive),95% (active),93.8% (active),14% (inactive),96% (active),94.9% (active),-4% (inactive),93% (active),71.1% (active),-19% (inactive),98% (active),92.5% (active),23% (inactive),97% (active),90.8% (active)
OC(CN1CCCCC1)c1cc(-c2ccc(Cl)cc2)nc2cc(Cl)ccc12 (configuration not stated),-6% (inactive),99% (active),90.5% (active),-13% (inactive),100% (active),92.7% (active),-4% (inactive),100% (active),99.5% (active),-7% (inactive),99% (active),95.6% (active),-7% (inactive),99% (active),99.4% (active),18% (inactive),99% (active),99.2% (active)
O=C1c2cc3c(cc2CC12Cc1ccccc1C2)CCC3,23% (inactive),21% (inactive),20% (inactive),15% (inactive),15% (inactive),2.25% (inactive),22% (inactive),54% (inactive),46.9% (inactive),10% (inactive),16% (inactive),16.8% (inactive),24% (inactive),51% (inactive),50% (inactive),19% (inactive),23% (inactive),17.4% (inactive)
CCCCCCCCCCCCN1C(=O)[N+](C)(C)N=C1[O-],6% (inactive),41% (inactive),98.7% (active),4% (inactive),49% (inactive),99.3% (active),7% (inactive),60% (inactive),99.1% (active),-4% (inactive),21% (inactive),97.5% (active),4% (inactive),34% (inactive),98.9% (active),4% (inactive),49% (inactive),99.1% (active)
CCSSc1ccccc1C(=O)NC(CC)CO (configuration not stated),1% (inactive),59% (inactive),73.5% (active),15% (inactive),69% (inactive),20.8% (inactive),20% (inactive),71% (active),94.3% (active),0% (inactive),12% (inactive),19.4% (inactive),-10% (inactive),62% (inactive),65.5% (inactive),3% (inactive),73% (active),65.5% (inactive)
O=C(NC(C(=O)O)c1ccccc1)OCc1ccccc1 (configuration not stated),-3% (inactive),-3% (inactive),-3% (inactive) and -15.4% (inactive) and 0.9% (inactive),1% (inactive),0% (inactive),-28.1% (inactive) and -22.8% (inactive) and 0.9% (inactive),-1% (inactive),-2% (inactive),-23.6% (inactive) and -3.2% (inactive),1% (inactive),-2% (inactive),-12.2% (inactive) and 88% (active),-1% (inactive),-2% (inactive),-8.4% (inactive) and 21.4% (inactive),3% (inactive),-1% (inactive),-7.9% (inactive) and 2.55% (inactive) and 48.3% (inactive)
CC(=O)Nc1cc(C)ccc1C,1% (inactive),-3% (inactive),-36.6% (inactive) and -46.2% (inactive),-2% (inactive),0% (inactive),15.4% (inactive) and -28.3% (inactive),0% (inactive),-3% (inactive),-1.25% (inactive) and -9.15% (inactive),-3% (inactive),4% (inactive),51.8% (inactive) and 34.4% (inactive),0% (inactive),-3% (inactive),42.2% (inactive) and -9.35% (inactive),3% (inactive),-4% (inactive),-36.9% (inactive) and -2% (inactive)
CO[C@H](C(=O)[C@@H](O)[C@@H](C)O)[C@@H]1Cc2cc3cc(OC4CC(OC5CC(O)C(O)C(C)O5)C(O)C(C)O4)c(C)c(O)c3c(O)c2C(=O)[C@H]1OC1CC(OC2CC(OC3CC(C)(O)C(O)C(C)O3)C(O)C(C)O2)C(O)C(C)O1 (some centres not stated),12% (inactive),77% (active),72.1% (active) and 5.15% (inactive),7% (inactive),39% (inactive),33% (inactive) and -0.5% (inactive),6% (inactive),37% (inactive),62.4% (inactive) and 17.8% (inactive),21% (inactive),47% (inactive),93.2% (active) and 11.2% (inactive),-2% (inactive),43% (inactive),44.5% (inactive) and 24.1% (inactive),4% (inactive),33% (inactive),41.5% (inactive) and 14.4% (inactive)
Oc1cccc2c1-c1ccccc1C2,-6% (inactive),96% (active),98.8% (active),1% (inactive),92% (active),98.9% (active),-7% (inactive),97% (active),98.4% (active),-4% (inactive),83% (active),96.8% (active),32% (inactive),97% (active),98.4% (active),9% (inactive),98% (active),98.1% (active)
CCC[CH2][Sn]1([CH2]CCC)[O]N=C(c2ccccc2)C(c2ccccc2)[O]1 (configuration not stated),19% (inactive),19% (inactive),88.4% (active),20% (inactive),20% (inactive),87.8% (active),-1% (inactive),-1% (inactive),89.4% (active),8% (inactive),8% (inactive),79.7% (active),12% (inactive),12% (inactive),78.8% (active),12% (inactive),12% (inactive),79.9% (active)
